# According to PubChem BioAssay AID1304 (The Scripps Research Institute Molecular Screening Center, 2008):
# Out of some 220,000 compounds screened, about 800 (0.36%) were called active. Cut-off read from the data, not from the text of the source: active = activation above about 33% (passing the limit was not always enough); inactive = the rest. The full list was thinned out, with actives kept by preference.
# Target: Neuropeptide Y receptor type 1 (Homo sapiens) (UniProt P25929)
# Test: activation enhancers of human NPY-Y1 – cell-based, primary screen (AID 1304);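 note: cells stimulated with NPY at EC10 then isoproterenol at EC100; 0% = low agonist plus stimulus and 100% = saturating agonist plus stimulus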
# Conditions: NPY-Y1 expressing cells, potentiator/agonist activation; at 3.6 µM; active compounds read high
# Chain of Neuropeptide Y receptor type 1 (Homo sapiens) (P25929 whole entry, looked up): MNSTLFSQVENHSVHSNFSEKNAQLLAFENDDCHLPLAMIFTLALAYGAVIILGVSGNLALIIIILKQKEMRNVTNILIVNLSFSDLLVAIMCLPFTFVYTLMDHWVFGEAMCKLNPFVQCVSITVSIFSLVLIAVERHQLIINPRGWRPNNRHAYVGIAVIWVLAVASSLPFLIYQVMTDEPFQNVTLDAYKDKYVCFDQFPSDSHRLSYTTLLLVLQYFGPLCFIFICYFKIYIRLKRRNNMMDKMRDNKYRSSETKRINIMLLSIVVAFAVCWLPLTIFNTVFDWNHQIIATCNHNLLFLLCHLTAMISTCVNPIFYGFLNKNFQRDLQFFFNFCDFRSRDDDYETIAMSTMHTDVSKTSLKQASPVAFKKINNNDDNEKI
row,Structure (SMILES),activation
1,O=c1[nH]c(=O)n(Cc2ccccc2)c(O)c1/C=N/Nc1c(F)c(F)c(F)c(F)c1F,-7.15% (inactive)
2,CSC1=NP(=S)(SC)N(C)c2nc3n(c21)CCC3 (stereo not given),42.8% (active)
3,CCC1(C)CC(CCNCc2ccc(N(C)C)cc2)(c2ccc(F)cc2)CCO1 (stereo not given),16.3% (inactive)
4,CSc1nc2ccc(C)cc2c(=O)n1-c1cccnc1,1.29% (inactive)
5,Cc1nn(Cc2ccccc2Cl)c(Cl)c1C(=O)OC(C(=O)NC(N)=O)C(C)C (stereo not given),49.5% (active)
6,CNC(=O)Nc1ccc(C(O)(C(=O)OC)C(F)(F)F)cc1 (stereo not given),-6.66% (inactive)
7,CC1(C)Cc2c(C#N)c(N3CCNCC3)nc(-c3ccco3)c2CS1,59.2% (active)
8,Cc1cccc(NC(=O)OC2CN3CCC2CC3)c1 (stereo not given),11.8% (inactive)
9,CC(=O)Cc1ccc(OC(C)C)cc1,8.4% (inactive)
10,CCOc1cccc(=NC2CCCCC2)c2c(C)[nH]c(C)c12,11.4% (inactive)
11,Fc1ccc(C2N3CCCN23)cc1 (stereo not given),-11.3% (inactive)
12,CCOP(=O)(OCC)C(NC(=O)c1ccc(OC)cc1)C(Cl)(Cl)Cl (stereo not given),4.01% (inactive)
13,C/C=C/CC1(CC)C(=O)NC(=S)NC1=O,11.2% (inactive)
14,CCN1CC2C3CCC(C)(O3)C2C1 (stereo not given),11.9% (inactive)
15,Cn1c(O)c(C(=Nc2ccc(F)cc2)c2ccccc2)c(=O)n(C)c1=O,-6.6% (inactive)
